Assay outcomes (PubChem BioAssay)
Cav3 T inh: Cav3.2 calcium influx blockers – cell-based, Fluo-4 calcium fluorescence, FDSS, MLSMR library, primary screen | Voltage-dependent T-type calcium channel subunit alpha-1H (Homo sapiens), O95180 | B-score at 10 µM | Cav3.2-expressing cells; stronger effect = lower value | 100,000 compounds, 4% hits | AID 449739, 2010;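 active means single-dose well whose peak fluorescence ratio is a statistical outlier from its plate by either plate-standardised score or position-corrected B-score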
CYP2C9 activ: human CYP2C9 activators, primary screen, biochemical, luminescence. recombinant CYP2C9, luciferin-H conversion; stronger effect = higher value; factor 1 = untreated enzyme, 0 = blocked. Cytochrome P450 2C9 (Homo sapiens), P11712. 96,000 compounds, 1.4% hits. activation factor at 5 µM;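 active means activation factor of 2 or more for CYP2C9 at a 5 µM dose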;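 further: 0 = sulfaphenazole-blocked wells and 1 = vehicle-only wells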
Target sequence (P11712 whole entry, looked up): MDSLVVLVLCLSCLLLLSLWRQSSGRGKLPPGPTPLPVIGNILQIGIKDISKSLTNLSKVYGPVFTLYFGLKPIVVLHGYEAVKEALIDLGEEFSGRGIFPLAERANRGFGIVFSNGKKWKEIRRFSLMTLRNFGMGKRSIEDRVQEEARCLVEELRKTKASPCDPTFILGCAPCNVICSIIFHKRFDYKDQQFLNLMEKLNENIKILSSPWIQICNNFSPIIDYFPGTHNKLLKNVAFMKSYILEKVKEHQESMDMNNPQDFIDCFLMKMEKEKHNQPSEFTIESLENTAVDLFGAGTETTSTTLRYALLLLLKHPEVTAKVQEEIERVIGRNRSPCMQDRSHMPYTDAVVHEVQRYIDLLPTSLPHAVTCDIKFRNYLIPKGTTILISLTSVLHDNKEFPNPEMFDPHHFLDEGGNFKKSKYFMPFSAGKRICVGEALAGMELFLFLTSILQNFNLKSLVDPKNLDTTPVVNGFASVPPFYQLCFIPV
CYP2C19 inh: blockers of cytochrome P450 2C19 activity – biochemical, luminescence, ADME assay, primary screen; P33261; AID 778, 2007; inhibition, % at 5 µM; CYP2C19 Supersomes, luciferin-H EGE luminescence, 30 min; 96,000 compounds, 21% hits;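 active means CYP2C19 inhibition above a set limit at 5 µM in the primary screen, cut at about 50% in these data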;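 further: plate controls were negative control wells for no effect and 2.5 mM tranylcypromine positive control for full effect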
CYP2C9 inhib: blockers of cytochrome P450 2C9 activity – biochemical, luminescence, ADME assay, primary screen | P11712 | CYP2C9 Supersomes, luciferin-H conversion | inhibition, % at 5 µM | 96,000 compounds, 20% hits | AID 777, 2007;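 active means blocking of liver enzyme CYP2C9 beyond about 50% at 5 µM, limit read from the data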
CYP2C19 activ: human CYP2C19 activators, primary screen, biochemical, luminescence; Cytochrome P450 2C19 (Homo sapiens), P33261; recombinant CYP2C19, luciferin-H EGE luminescence; stronger effect = higher value; 0 = fully inhibited enzyme, 1 = untreated enzyme; activation factor at 5 µM; 96,000 tested, under 10 active; AID 1025, 2008;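 active means activation factor of at least 2 at 5 µM in the primary screen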;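 further: 0 = wells with 2.5 mM tranylcypromine and 1 = vehicle-only wells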
Numbers without * were called inactive; . = no result shown. A selection: hits, their analogues and other compounds. The true share with any hit is near 27%.

SMILES	Cav3 T inh	CYP2C9 activ	CYP2C19 inh	CYP2C9 inhib	CYP2C19 activ
COc1ccc(S(=O)(=O)Nc2ccc3c(c2)OCCO3)cc1Cl	-3.6	0.1	99*	93*	0
N#CC1(Cc2ccccc2Cl)c2ccccc2C=CN1C(=O)c1ccccc1 (stereo not given)	.	0.2	91*	84*	0.1
Cc1ccc(C(=O)CC(=O)c2cc(Cl)ccc2O)cc1	0.97	0.8	4	19	1
NC1=NC[C@H](CC2CCCCC2)N1CCc1cc(C(F)(F)F)cc(C(F)(F)F)c1	-0.53	.	.	.	.
c1ccc(-c2csc(Nc3ccc4c(c3)OCCO4)n2)cc1	0.00099	0.8	-6	16	1.1
Cc1ccc(C(=O)N2CCN(c3ccc([N+](=O)[O-])c(NCc4ccco4)c3)CC2)cc1	-1.2	0.3	46	74*	0.5
Clc1ccc2[nH]c3c(N4CCC5(CC4)OCCO5)ncnc3c2c1	1.7	0.3	76*	73*	0.2
O=C(C1=C[C@H](C2CCCCC2)C[C@H](OCc2ccc(CO)cc2)O1)N1CCN(Cc2ccc3c(c2)OCO3)CC1	-0.85	.	.	.	.
OCCN(CCO)Cc1ccc(Br)cc1	0.1	1	19	0	0.8
CCOC(=O)C1CCN(CC(=O)Nc2c(C(=O)OC)[nH]c3ccccc23)CC1	2.3	1.5	73*	-47	0.3
COC(=O)C1=C(C)NC(C)=C(C(=O)OC)C1/C=C/c1ccccc1	0.065	0.4	47	55*	0.5
COc1ccc(CCNC(=O)C2CC(c3cccc(F)c3)=NO2)cc1 (stereo not given)	-0.24	.	.	.	.
Cc1ccc(-c2nnc(SCC(=O)Nc3ccc4c(c3)oc3ccccc34)n2C)c(Cl)c1	-0.97	0.4	24	59*	0.8
C=CCNc1nnc(-c2ccncc2)s1	0.053	0.9	77*	7	0.2
Cc1cc(C(=O)CN2C(=O)NC(C)(c3cccc(Br)c3)C2=O)c(C)n1Cc1ccco1 (stereo not given)	.	0.6	28	44	0.7
O=C(N/N=C/c1cccnc1)C1CCCN(S(=O)(=O)c2ccccc2)C1 (stereo not given)	0.61	0.9	36	13	0.6
COc1nc(C#N)nc(N(C)C)n1	1.4	1.1	-7	-8	1.1
CCc1cc(=O)oc2cc(C)cc(OC(=O)c3ccco3)c12	-0.23	0.8	66*	25	0.3
Cc1ccccc1NC(=O)CCC(=O)OCC(=O)c1ccc(-c2ccccc2)cc1	0.027	1	-6	3	1.1
CC1CCN(S(=O)(=O)c2cccc(C(=O)Nc3ccccn3)c2)CC1	-0.38	0.9	6	10	0.9
CC12C(=O)N(CCC(=O)O)C(=O)C1C1C=CC2C1 (stereo not given)	1.1	1	7	2	0.9
O=C(CNCC1CCCO1)N1CCCc2ccccc21 (stereo not given)	0.72	1.1	-16	-14	1.2
O=C(O)Cn1c(P(=O)(O)c2ccccc2)nc2ccccc21	0.51	1.1	-10	-12	1.1
CCCCNC(=O)CSc1nc2ccccc2c(=O)n1Cc1ccc2c(c1)OCO2	0.12	0.6	84*	44	0.2
O=C(CCC(=O)OCCCC(F)(F)C(F)(F)F)Nc1ccc(Cl)cc1Cl	-2.7	0.6	70*	40	0.3
SMILES	Cav3 T inh	CYP2C9 activ	CYP2C19 inh	CYP2C9 inhib	CYP2C19 activ
Cc1nc(C(=O)NCc2ccccc2)sc1C1(C)CC(c2ccccc2)=NO1 (stereo not given)	-2.7	.	.	.	.
O=S(=O)(c1ccccc1Cl)N1CCCC1c1nc(-c2ccc(Cl)cc2)no1 (stereo not given)	0.09	1.1	28	-9	0.7
CCOc1ccccc1NC(=O)CSc1nnc(-c2ccco2)n1Cc1ccco1	-0.61	0.4	86*	58*	0.1
Cc1csc(/C(=N\O)c2csc(C)n2)n1	1.7	1	-6	0	1.1
COC(=O)Cc1[nH]nc2c1C1(C(=O)N(Cc3ccc(Cl)cc3)c3ccccc31)C(C#N)=C(N)O2 (stereo not given)	-1.9	0.6	24	36	0.8
C[C@H]1COc2c(C3(N)CC3)c(F)cc3c(=O)c(C(=O)O)cn1c23	0.55	.	.	.	.
